# Experimental data from PubChem BioAssay (Tox21).
# “And” between values parts separate entries of the source, which are not always exact repeats. Equal values may be shown once. Unmarked numbers belong to inactive results. Results filed as inconclusive are left out. A call without a number means that no potency is given here. The source made the active and inactive calls. Unless noted, the call rests on the fitted dose curve; in most records, active means well fitted curve in the direction sought with a large enough effect in the repeat runs; inconclusive means weak or mixed curves; inactive means no such curve, though single readings can be large; an effect the other way counts as inactive or inconclusive.
# Assays:
# [1] = qHTS assay for small molecules that induce genotoxicity in human embryonic kidney cells expressing luciferase-tagged ATAD5 (AID 651632); further: nearly all actives have a fitted effect of over 15% in size; further: potency means the concentration at half of the fitted maximal effect
# Procedure, shortened: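 A rise in luciferase signal from ATAD5-tagged HEK293T cells marks genetic stress. Cells were exposed to compounds for 16 hr at 37C, 5% CO2, then luciferase was quantified after a 30 min room-temperature incubation with Amplite.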
# [2] = qHTS assay for small molecule agonists of the p53 signaling pathway - cell viability (AID 651633; calls by dose curve; further: nearly all actives have a fitted effect of over 30% in size; further: potency means the concentration at half of the fitted maximal effect)
# Procedure, shortened: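 Viability counter-read: CellTiter-Glo luminescence (30 min, room temperature) in the same p53RE-bla plates. These plates had been exposed to compounds for 16 h at 37 C.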
# [3] = qHTS assay to test for compound auto fluorescence at 590 nm (red) in HepG2 cells (AID 720674)
# Procedure, shortened: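 We screened compounds on adherent HepG2 cells, incubating them for an hour at 37 C in 5% CO2 before reading emission at 590 nm under 540 nm excitation; values reflect equivalence to Rose Bengal sodium fluorescence.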
# [4] = qHTS assay to test for compound auto fluorescence at 535 nm (green) in HepG2 cells (AID 720675)
# [5] = qHTS assay to test for compound auto fluorescence at 460 nm (blue) in HEK293 cells (AID 720678)
# Procedure, shortened: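 Auto fluorescence in the blue band was quantified as triamterene equivalency. HEK293 cells were seeded at 2,000/well, dosed after a 4-5 hr attachment, and kept overnight at 37C before the 405/460 nm reading.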
# [6] = qHTS assay to test for compound auto fluorescence at 590 nm (red) in HEK293 cells (AID 720679)
# Procedure, shortened: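 Autofluorescence equivalency to Rose Bengal sodium, 540/590nm, in HEK293 cells exposed overnight to 23 nL compound per well.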
# [7] = qHTS assay to test for compound auto fluorescence at 535 nm (green) in HEK293 cells (AID 720680)
# [8] = qHTS assay to test for compound auto fluorescence at 460 nm (blue) in HEK293 cell free culture (AID 720681)
# Procedure, shortened: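 Blue fluorescence (Ex 405/Em 460 nm, triamterene-equivalent) was read immediately after pin transfer of compound or DMSO into medium (DMEM, 10% FBS) without cells.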
# [9] = qHTS assay to test for compound auto fluorescence at 535 nm (green) in HEK293 cell free culture (AID 720682)
# Procedure, shortened: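 Intrinsic compound fluorescence is measured in culture medium containing 10% FBS, with excitation at 485 nm and detection at 535 nm, referenced to fluorescein.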
# [10] = qHTS assay to test for compound auto fluorescence at 590 nm (red) in HEK293 cell free culture (AID 720683)
# Procedure, shortened: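 Red-channel autofluorescence of compounds in culture medium (DMEM, 10% FBS), no cells, measured at 540/590 nm. Rose Bengal sodium is the reference fluorophore for equivalence.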
# [11] = qHTS assay to test for compound auto fluorescence at 590 nm (red) in HepG2 cell free culture (AID 720684)
# Procedure, shortened: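 Cell-free; medium MEM + 10% FBS; compound or DMSO added by pintool; read Ex 540/Em 590 nm; Rose Bengal sodium as red reference fluorophore.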
# [12] = qHTS assay to test for compound auto fluorescence at 460 nm (blue) in HepG2 cell free culture (AID 720685)
# Procedure, shortened: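 Cell-free plates of MEM plus 10% FBS received 23 nL compound or DMSO vehicle; blue-channel (405/460 nm) intensity scored against triamterene as reference fluorophore.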
# [13] = qHTS assay to test for compound auto fluorescence at 535 nm (green) in HepG2 cell free culture (AID 720686)
# [14] = qHTS assay to test for compound auto fluorescence at 460 nm (blue) in HepG2 cells (AID 720687)
# Procedure, shortened: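 Blue-channel autofluorescence (Ex/Em 405/460 nm, triamterene-equivalent) was measured after 1 hr compound exposure at 37 C, 5% CO2. Cells were HepG2, plated overnight at 37 C in MEM plus 10% FBS.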
# [15] = qHTS assay for small molecules that induce genotoxicity in human embryonic kidney cells expressing luciferase-tagged ATAD5 - cell viability (AID 651634; calls by dose curve; further: nearly all actives have a fitted effect of over 25% in size; further: potency means the concentration at half of the fitted maximal effect)
# Procedure, shortened: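 Cytotoxicity counter-readout: after 15.5 hr compound treatment at 37C, live-cell protease activity in ATAD5-luciferase HEK293T cells measured by CellTiter-Fluor fluorescence, 30 min development at 37C.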
# [16] = qHTS assay for small molecule disruptors of the mitochondrial membrane potential - cell viability (AID 720634; calls by dose curve; further: nearly all actives have a fitted effect of over 20% in size; further: potency means the concentration at half of the fitted maximal effect)
# Procedure, shortened: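 Cytotoxicity was quantified from ATP content by CellTiter-Glo luminescence in the same wells as the MMP dye read-out. HepG2 (2,000 cells/well) were plated overnight and exposed to compounds for 1 hr at 37 C.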
# [17] = target: Glucocorticoid receptor (Homo sapiens) (UniProt P04150); assay: qHTS assay to identify small molecule agonists of the glucocorticoid receptor (GR) signaling pathway (AID 720691; active means well fitted activation curve with a large enough effect in the signal ratio in the repeat runs, not every such curve was filed as active; the % refers to the signal ratio)
# Procedure, shortened: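 Agonist-mode qHTS in HeLa cells stably expressing a glucocorticoid-response-element beta-lactamase reporter. Fluorescence intensity read with FRET substrate (2 h, room temperature) after 18 h compound treatment at 37 C.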
# [18] = target: Glucocorticoid receptor (Homo sapiens) (UniProt P04150); assay: qHTS assay to identify small molecule antagonists of the glucocorticoid receptor (GR) signaling pathway (AID 720692; active means well fitted inhibition curve with a large enough effect in the signal ratio in the repeat runs, not every such curve was filed as active; the % refers to the signal ratio; further: potency means the concentration at half of the fitted maximal effect)
# Procedure, shortened: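 Inhibition of dexamethasone-driven (5 nM final) beta-lactamase expression was measured in GRE-reporter HeLa cells over 18 h at 37C. Fluorescence was read after 2 h with the B/G FRET substrate at room temperature.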
# [19] = qHTS assay for small molecule disruptors of the mitochondrial membrane potential (AID 720635); further: potency means the concentration at half of the fitted maximal effect
# Procedure, shortened: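 Mitochondrial membrane potential tracked with Mito-MPS dye, red aggregates (ex 540/em 590 nm) against green monomers (ex 490/em 535 nm). Compound treatment 1 hr at 37C, dye 30 min in HepG2.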
# Sequence of Glucocorticoid receptor (Homo sapiens) (P04150 whole entry, looked up): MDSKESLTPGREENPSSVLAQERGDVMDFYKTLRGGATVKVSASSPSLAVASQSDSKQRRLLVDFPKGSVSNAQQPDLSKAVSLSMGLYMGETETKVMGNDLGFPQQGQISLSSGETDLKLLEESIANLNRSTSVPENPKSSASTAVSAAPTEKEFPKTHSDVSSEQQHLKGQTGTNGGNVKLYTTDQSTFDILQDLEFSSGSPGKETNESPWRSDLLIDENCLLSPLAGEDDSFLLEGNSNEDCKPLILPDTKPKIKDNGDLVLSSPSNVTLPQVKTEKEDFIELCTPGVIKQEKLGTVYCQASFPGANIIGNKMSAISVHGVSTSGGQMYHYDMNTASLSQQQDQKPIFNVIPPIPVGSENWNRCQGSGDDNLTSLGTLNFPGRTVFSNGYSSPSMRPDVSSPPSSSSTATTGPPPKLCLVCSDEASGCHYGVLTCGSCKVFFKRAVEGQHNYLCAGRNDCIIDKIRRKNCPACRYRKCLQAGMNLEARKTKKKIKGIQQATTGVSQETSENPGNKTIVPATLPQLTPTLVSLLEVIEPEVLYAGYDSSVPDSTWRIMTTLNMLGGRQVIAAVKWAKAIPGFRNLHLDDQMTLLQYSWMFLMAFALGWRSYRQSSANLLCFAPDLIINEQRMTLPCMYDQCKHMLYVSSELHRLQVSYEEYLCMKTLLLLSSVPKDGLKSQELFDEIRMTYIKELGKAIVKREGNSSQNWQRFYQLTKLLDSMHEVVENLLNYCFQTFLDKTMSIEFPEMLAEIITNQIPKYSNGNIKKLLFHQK
SMILES,Potency [1],Potency [2],outcome [3],outcome [4],Potency [5],outcome [6],outcome [7],Potency [8],outcome [9],outcome [10],outcome [11],Potency [12],outcome [13],Potency [14],Potency [15],Potency [16],Potency [17],Potency [18],Potency [19]
Cc1cc(SCc2sc(-c3ccc(C(F)(F)F)c(F)c3)nc2C)ccc1OCC(=O)O,inactive,48.6 µM (active),inactive,inactive,inactive,inactive,inactive,inactive,inactive,inactive,inactive,inactive,inactive,inactive,–,–,–,–,–
CCCN(CCC)c1c([N+](=O)[O-])cc(S(N)(=O)=O)cc1[N+](=O)[O-],inactive,–,inactive,inactive,inactive,inactive,inactive,inactive,inactive,inactive,inactive,inactive,inactive,inactive,54.5 µM (active),32.7 µM (active),–,–,–
O=[N+]([O-])c1c2ccccc2cc2ccccc12,inactive,inactive,inactive,inactive,inactive,inactive,inactive,inactive,inactive,inactive,inactive,–,inactive,inactive,inactive,–,inactive,–,–
O=c1[nH]c2ccccc2n1C1CCN(CCCC(c2ccc(F)cc2)c2ccc(F)cc2)CC1,inactive,23.7 µM (active) and 61.1 µM (active),inactive,inactive,inactive,inactive,inactive,inactive,inactive,inactive,inactive,–,–,inactive,29.8 µM (active) and 54.5 µM (active),–,–,–,–
C[C@@H]1O[C@@H](O[C@H]2C[C@@H](O)[C@]3(CO)[C@H]4[C@H](O)C[C@]5(C)[C@@H](C6=CC(=O)OC6)CC[C@]5(O)[C@@H]4CC[C@]3(O)C2)[C@H](O)[C@H](O)[C@H]1O,inactive,33.5 nM (active) and 53.1 nM (active) and 20.6 nM (active),–,inactive,inactive,inactive,inactive,inactive,inactive,inactive,inactive,inactive,inactive,inactive,59.6 nM (active) and 37.6 nM (active) and 32.6 nM (active),–,inactive,0.268 µM (active),–
Oc1ccc(C2(c3ccc(O)cc3)CCCCC2)cc1,inactive,–,inactive,inactive,inactive,inactive,inactive,inactive,inactive,inactive,inactive,inactive,inactive,inactive,inactive,inactive,–,–,16.3 µM (active)
S=C(SSC(=S)N1CCCCC1)N1CCCCC1,29.8 µM (active),–,inactive,inactive,inactive,inactive,inactive,inactive,inactive,inactive,inactive,inactive,inactive,inactive,inactive,inactive,–,inactive,inactive
